# Test results reported in PubChem BioAssay (NCATS).
# Several values for one entry are separate records, joined by “and”; a condition that tells them apart may be missing. Equal values may be shown once. Results filed as inconclusive are left out. Entries that show only a call come without a potency. Activity calls are given as the source filed them. Unless noted, the call rests on the fitted dose curve; in most records, active means well fitted curve in the direction sought with a large enough effect; inconclusive means small, poorly fitted or top-dose-only effect, or another doubt; inactive means no such curve, though single readings can be large; an effect the other way counts as inactive or inconclusive.
# Legend:
# [1] = NS1 protein of Zika virus - qHTS assay to identify small molecule inhibitors in human HEK 293 cells (AID 1347053); further: series mostly up to about 46 µM; nearly all actives have a fitted effect of over 55% in size
# Procedure, shortened: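 Readout was TR-FRET using paired anti-NS1 antibodies after 24 h infection of HEK 293 cells with ZIKV MR766 (MOI = 0.5). Compound preceded virus by 1 h; reduced signal reflects lower NS1 expression.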
# [2] = qHTS of pediatric cancer cell lines to identify multiple opportunities for drug repurposing: Primary screen for TC32 cells (AID 1347089); further: nearly all actives have a fitted effect of over 60% in size
# Procedure, shortened: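 Luminescent CellTiter-Glo read-out of metabolically active TC32 cells after 48 h compound exposure. Primary: MIPE 11-point, 0.78 nM–46 µM; NPC 8-point, 0.59 nM–46 µM. Confirmatory: 11-point dilutions.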
# [3] = qHTS of pediatric cancer cell lines to identify multiple opportunities for drug repurposing: Primary screen for DAOY cells (AID 1347090); further: series mostly up to about 46 µM; nearly all actives have a fitted effect of over 55% in size
# Procedure, shortened: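 Eight- or eleven-point concentration series, 48 h treatment at 37 degrees C in growth media; readout CellTiter-Glo luminescence. Potency and efficacy were taken from the concentration-response curves.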
# [4] = qHTS of pediatric cancer cell lines to identify multiple opportunities for drug repurposing: Primary screen for A673 cells (AID 1347092); further: nearly all actives have a fitted effect of over 45% in size
# Procedure, shortened: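 A673 cells (500-1,000 cells/well in growth media) were pre-incubated 5 h at 37 degrees C, then exposed to compounds for 48 h. Viability was read as CellTiter-Glo luminescence; concentration-response curves came directly from the primary screen.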
# [5] = qHTS of pediatric cancer cell lines to identify multiple opportunities for drug repurposing: Primary screen for SK-N-MC cells (AID 1347093); further: potency means the concentration at half of the fitted maximal effect
# Procedure, shortened: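 Metabolically active cells were quantified by ATP-dependent luminescence (CellTiter-Glo, 15 min at room temperature) following 48 h treatment. Cells had been plated at 500-1,000 per well and settled for 5 h beforehand.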
# [6] = qHTS of pediatric cancer cell lines to identify multiple opportunities for drug repurposing: Primary screen for NB-EBc1 cells (AID 1347095)
# Procedure, shortened: (§1)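 Readout: CellTiter-Glo luminescence, 48 h treatment. Controls DMSO (neutral) and bortezomib 2.3 µM final (positive). Potency and efficacy taken from primary-screen concentration-response curves.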
# [7] = qHTS of pediatric cancer cell lines to identify multiple opportunities for drug repurposing: Primary screen for U-2 OS cells (AID 1347096); further: nearly all actives have a fitted effect of over 50% in size
# Procedure, shortened: (§2)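 Cells (500-1,000/well) in growth media were settled 5 h at 37 degrees C, then given compounds for 48 h. Viability was read as CellTiter-Glo luminescence. Primary runs used MIPE at 11 points (0.78 nM-46 µM) and NPC at 8 points (0.59 nM-46 µM); follow-ups used 11 points.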
# [8] = qHTS of pediatric cancer cell lines to identify multiple opportunities for drug repurposing: Primary screen for Saos-2 cells (AID 1347097); further: nearly all actives have a fitted effect of over 40% in size; further: potency means the concentration at half of the fitted maximal effect
# Procedure, shortened: as §1
# [9] = qHTS of pediatric cancer cell lines to identify multiple opportunities for drug repurposing: Primary screen for SK-N-SH cells (AID 1347098); further: nearly all actives have a fitted effect of over 65% in size
# Procedure, shortened: (§3)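 Cells (500-1,000/well) rested 5 h, then received compounds for 48 h; metabolically active cells were measured by CellTiter-Glo luminescence. Final concentrations spanned up to 46 µM (MIPE, 11-point) or 0.59 nM-46 µM (NPC, 8-point) in primary screens, 11-point in follow-ups.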
# [10] = qHTS of pediatric cancer cell lines to identify multiple opportunities for drug repurposing: Primary screen for NB1643 cells (AID 1347099); further: nearly all actives have a fitted effect of over 50% in size
# Procedure, shortened: as §1
# [11] = qHTS of pediatric cancer cell lines to identify multiple opportunities for drug repurposing: Primary screen for LAN-5 cells (AID 1347100)
# Procedure, shortened: as §2
# [12] = qHTS of pediatric cancer cell lines to identify multiple opportunities for drug repurposing: Primary screen for BT-12 cells (AID 1347101); further: nearly all actives have a fitted effect of over 25% in size
# Procedure, shortened: as §3
# [13] = P-glycoprotein substrates identified in KB-8-5-11 adenocarcinoma cell line, qHTS therapeutic library screen (AID 1346987); settings: outcome: dose series up to 44.5 µM unless noted; further: nearly all actives have a fitted effect of over 65% in size; further: potency means the concentration at half of the fitted maximal effect
# Procedure, shortened: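 In this qHTS, P-gp-rich KB-8-5-11 cells received library compounds across a concentration range. Viability was quantified by luminescence after 72 h at 37 degree C.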
# [14] = biological target: Atrial natriuretic peptide receptor 1 (Homo sapiens) (UniProt P16066); assay: Natriuretic polypeptide receptor (hNpr1) antagonism - Pilot screen (AID 1347049; calls by dose curve;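 further: HEK293 cells with hNpr1 and GloSensor cGMP luciferase stimulated by 0.1 nM hNppA; agonist-evoked cGMP luminescence read 20 min after hNppA addition; series mostly up to about 58 µM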)
# Procedure, shortened: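 Cells expressing receptor plus cGMP biosensor are seeded and incubated overnight at 37C, then loaded with GloSensor reagent (2% final) at room temperature for 2 h. Library compounds go on for 30 min. A pre-read precedes agonist (hNppA, 0.1 nM final) and a 20-min readout.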
# [15] = biological target: Tyrosine-protein phosphatase non-receptor type substrate 1 (Homo sapiens) + Leukocyte surface antigen CD47 (Homo sapiens) (UniProt P78324+Q08722); assay: CD47-SIRPalpha protein protein interaction - LANCE assay qHTS validation (AID 1347057; active means well fitted curve in the direction sought with a large enough effect in the signal ratio, with a control signal flat, not every such curve was filed as active; the % refers to the signal ratio; further: series mostly up to about 38 µM)
# Procedure, shortened: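 Inhibition of soluble CD47/SIRPalpha ectodomain association by titrated compounds, measured as 665/615 nm time-resolved FRET ratio after sequential 30 min room-temperature incubations.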
# [16] = biological target: Parathyroid hormone/parathyroid hormone-related peptide receptor (Homo sapiens) (UniProt Q03431); assay: qHTS for PTHR1 Agonists: Optimization Screen against the NCGC LOPAC library (AID 1347079);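 further: GloSensor cAMP luminescence in HEK-293 GP2 cells expressing human PTHR1 with IBMX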
# Procedure, shortened: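 Signal increase flags agonism. GP2 cells, derived from HEK-293, express human PTHR1 and a GloSensor cAMP construct.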
# [17] = qHTS of pediatric cancer cell lines to identify multiple opportunities for drug repurposing: Primary screen for BT-37 cells (AID 1347094); further: potency means the concentration at half of the fitted maximal effect
# Procedure, shortened: as §1
# Tyrosine-protein phosphatase non-receptor type substrate 1 (Homo sapiens) + Leukocyte surface antigen CD47 (Homo sapiens), sequence (P78324 whole entry, looked up, the tested form may be a part): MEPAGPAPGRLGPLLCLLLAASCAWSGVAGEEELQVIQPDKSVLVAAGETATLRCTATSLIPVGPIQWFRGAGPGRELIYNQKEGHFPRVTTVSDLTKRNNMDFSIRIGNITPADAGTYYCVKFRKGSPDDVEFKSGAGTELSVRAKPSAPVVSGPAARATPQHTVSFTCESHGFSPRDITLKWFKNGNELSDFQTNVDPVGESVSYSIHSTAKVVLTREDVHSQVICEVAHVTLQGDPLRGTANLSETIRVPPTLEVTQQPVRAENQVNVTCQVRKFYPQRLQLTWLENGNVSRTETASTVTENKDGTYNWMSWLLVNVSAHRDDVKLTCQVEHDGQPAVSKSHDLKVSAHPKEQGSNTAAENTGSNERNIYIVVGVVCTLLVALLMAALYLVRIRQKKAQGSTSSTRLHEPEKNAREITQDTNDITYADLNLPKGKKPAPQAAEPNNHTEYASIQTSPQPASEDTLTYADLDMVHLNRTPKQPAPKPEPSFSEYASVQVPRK
# Tyrosine-protein phosphatase non-receptor type substrate 1 (Homo sapiens) + Leukocyte surface antigen CD47 (Homo sapiens), sequence (Q08722 whole entry, looked up, the tested form may be a part): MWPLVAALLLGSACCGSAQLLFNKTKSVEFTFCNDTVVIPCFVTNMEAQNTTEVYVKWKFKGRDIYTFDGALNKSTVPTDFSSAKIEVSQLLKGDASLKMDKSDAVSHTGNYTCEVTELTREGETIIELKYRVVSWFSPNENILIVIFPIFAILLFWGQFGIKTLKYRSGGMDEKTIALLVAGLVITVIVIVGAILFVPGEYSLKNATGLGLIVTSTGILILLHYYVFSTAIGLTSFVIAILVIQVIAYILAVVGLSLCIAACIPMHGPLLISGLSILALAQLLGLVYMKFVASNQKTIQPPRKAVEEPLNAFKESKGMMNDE
# Parathyroid hormone/parathyroid hormone-related peptide receptor (Homo sapiens), sequence (Q03431 whole entry, looked up): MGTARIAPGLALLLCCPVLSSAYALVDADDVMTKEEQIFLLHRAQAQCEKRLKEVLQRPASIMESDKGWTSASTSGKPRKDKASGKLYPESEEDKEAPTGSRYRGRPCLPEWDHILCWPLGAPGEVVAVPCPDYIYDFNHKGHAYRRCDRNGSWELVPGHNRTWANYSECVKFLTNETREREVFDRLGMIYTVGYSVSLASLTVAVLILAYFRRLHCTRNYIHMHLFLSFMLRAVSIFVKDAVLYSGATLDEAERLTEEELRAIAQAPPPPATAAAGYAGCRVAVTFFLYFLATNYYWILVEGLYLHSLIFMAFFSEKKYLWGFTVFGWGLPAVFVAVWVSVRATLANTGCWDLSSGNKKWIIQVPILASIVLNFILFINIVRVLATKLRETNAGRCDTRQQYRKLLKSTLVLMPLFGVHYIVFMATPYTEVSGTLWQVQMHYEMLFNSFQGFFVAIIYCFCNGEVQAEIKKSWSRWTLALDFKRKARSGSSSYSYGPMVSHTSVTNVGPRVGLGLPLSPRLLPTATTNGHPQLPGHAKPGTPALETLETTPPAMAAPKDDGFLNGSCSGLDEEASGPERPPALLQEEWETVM
# Atrial natriuretic peptide receptor 1 (Homo sapiens), sequence (P16066 whole entry, looked up): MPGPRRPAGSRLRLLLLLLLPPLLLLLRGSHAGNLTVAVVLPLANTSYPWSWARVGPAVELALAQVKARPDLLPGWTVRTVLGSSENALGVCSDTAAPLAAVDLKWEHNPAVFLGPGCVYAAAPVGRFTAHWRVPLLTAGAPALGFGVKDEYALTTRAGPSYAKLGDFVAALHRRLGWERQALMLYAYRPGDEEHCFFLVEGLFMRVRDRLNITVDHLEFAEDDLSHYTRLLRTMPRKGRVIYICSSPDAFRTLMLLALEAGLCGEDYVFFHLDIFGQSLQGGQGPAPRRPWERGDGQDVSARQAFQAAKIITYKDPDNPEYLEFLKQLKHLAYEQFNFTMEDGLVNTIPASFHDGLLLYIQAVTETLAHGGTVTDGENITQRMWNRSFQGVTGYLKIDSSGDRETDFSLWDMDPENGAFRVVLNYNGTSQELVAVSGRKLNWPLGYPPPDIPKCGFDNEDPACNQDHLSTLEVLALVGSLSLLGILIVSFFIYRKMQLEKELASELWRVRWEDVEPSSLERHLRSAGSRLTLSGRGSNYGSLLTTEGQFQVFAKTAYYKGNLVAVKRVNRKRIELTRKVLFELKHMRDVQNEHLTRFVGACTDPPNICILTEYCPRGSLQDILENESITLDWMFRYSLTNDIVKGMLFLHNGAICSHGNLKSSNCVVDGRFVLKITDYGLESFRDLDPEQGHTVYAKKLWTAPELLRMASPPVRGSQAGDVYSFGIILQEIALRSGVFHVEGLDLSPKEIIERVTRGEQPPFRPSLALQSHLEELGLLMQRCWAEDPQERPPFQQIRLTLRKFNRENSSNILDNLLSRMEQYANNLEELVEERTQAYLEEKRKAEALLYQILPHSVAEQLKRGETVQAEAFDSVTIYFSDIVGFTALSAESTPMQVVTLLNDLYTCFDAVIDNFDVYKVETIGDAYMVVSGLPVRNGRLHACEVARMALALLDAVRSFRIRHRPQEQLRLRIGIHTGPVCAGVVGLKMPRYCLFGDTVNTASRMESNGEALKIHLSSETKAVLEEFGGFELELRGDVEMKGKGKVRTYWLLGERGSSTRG
smiles,measurement,setting,value
O=C1c2ccccc2C(=O)c2c1ccc(O)c2O,outcome,[1],inactive
same,outcome,[2],inactive
same,outcome,[3],inactive
same,Potency,[4],inactive
same,Potency,[5],inactive
same,outcome,[6],inactive
same,outcome,[7],inactive
same,Potency,[8],23.7 µM (active)
same,outcome,[9],inactive
same,outcome,[10],inactive
same,outcome,[11],inactive
same,outcome,[12],inactive
NC[C@@H]1CC[C@@H](N)[C@@H](O[C@H]2[C@H](O)[C@@H](O[C@H]3O[C@H](CO)[C@@H](O)[C@H](N)[C@H]3O)[C@H](N)C[C@@H]2N)O1,Potency,[13],inactive
CC1(C)S[C@@H]2[C@H](NC(=O)C3(N)CCCCC3)C(=O)N2[C@H]1C(=O)O,Potency,[13],inactive
Oc1ccc(/C=C/c2cc(O)cc(O)c2)cc1,Potency,[13],inactive
same,outcome,[14],inactive
same,outcome,[1],inactive
same,outcome,[15],inactive
same,outcome,[16],inactive
same,outcome,[2],inactive
same,outcome,[3],inactive
same,Potency,[5],15 µM (active)
same,Potency,[17],19.5 µM (active)
same,outcome,[6],inactive
same,outcome,[7],inactive
same,Potency,[8],inactive
same,outcome,[10],inactive
same,outcome,[11],inactive
same,outcome,[12],inactive
CO[C@H]1C[C@H](O[C@@H]2/C(C)=C/C[C@@H]3C[C@@H](C[C@]4(CC[C@H](C)[C@@H](C5CCCCC5)O4)O3)OC(=O)[C@@H]3C=C(C)/C(=N/O)[C@H]4OC/C(=C\C=C\[C@@H]2C)[C@]43O)O[C@@H](C)[C@@H]1O,Potency,[13],inactive
CC[C@@]1([C@@H]2O[C@@H]([C@H]3O[C@@](O)(CO)[C@H](C)C[C@@H]3C)C[C@@H]2C)CC[C@H]([C@]2(C)CC[C@]3(C[C@H](O)[C@@H](C)[C@@H]([C@@H](C)[C@@H](OC)[C@H](C)C(=O)O)O3)O2)O1 (stereo in doubt),Potency,[13],6.51 µM (active) and 5.8 µM (active)
O=C(O)CCC/C=C\C[C@@H]1[C@@H](/C=C/[C@@H](O)COc2cccc(C(F)(F)F)c2)[C@H](O)C[C@@H]1O,Potency,[13],inactive
Cc1ncc(C[n+]2csc(CCO)c2C)c(N)n1,Potency,[13],inactive
CCCCCCCCCC(=O)NO,Potency,[13],inactive
CC(=O)Nc1ccc(NC(=S)NC(=O)c2ccc(C(C)(C)C)cc2)cc1,Potency,[13],6.51 µM (active) and 9.2 µM (active)
